Records with an inconclusive call do not appear. Activity calls are given as the source filed them. Unless noted, calls come from the whole dose curve; as a rule, active = well fitted curve in the direction sought with a large enough effect in the repeat runs; inconclusive = weak or mixed curves; inactive = no such curve, though single readings can be large; an effect the other way counts as inactive or inconclusive.
How the values were obtained:
[1] = qHTS assay to identify small molecule agonists of H2AX (AID 1224845; active = well fitted activation curve with a large enough effect in the signal ratio in the repeat runs, not every such curve was filed as active; the % refers to the signal ratio)
Summary of the method: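 Phospho-H2AX Ser139 measured by HTRF (ex 320 nm; em 665 and 620 nm) after 24 hr antibody incubation. Compounds, 15 concentrations, 0.76% DMSO, were applied to CHO-K1 cells for 3hr at 37C before lysis.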

[2] = qHTS assay to identify small molecule agonists of the hypoxia (HIF-1) signaling pathway (AID 1224846; active = well fitted activation curve with a large enough effect in the signal ratio in the repeat runs, not every such curve was filed as active; the % refers to the signal ratio)
Summary of the method: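 HRE-bla ME-180 cells (beta-lactamase reporter under hypoxia response element) were plated at 2,000 cells/well in medium with 0.5% dialyzed FBS, rested 5 hrs, then given compounds in DMSO for 17 hrs at 37C, 5% CO2. Reporter induction was read with CCF4-AM FRET substrate.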

[3] = qHTS assay to identify small molecule agonists of H2AX - cell viability counter screen (AID 1224847; calls by dose curve; note: nearly all actives have a fitted effect of over 30% in size; note: potency is the fitted concentration of half-maximal effect;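 for activity change, negative = cytotoxicity: wild-type CHO-K1 cells; top concentration of the series differs between compounds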)
Summary of the method: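 For this counter screen, overnight-attached CHO-K1 cells received test compounds (15 concentrations, 0.76% DMSO final); 3 hr later at 37C, CellTiter-Glo reagent was added and luminescence recorded after 30 min at room temperature.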

[4] = qHTS assay to identify small molecule antagonists of the estrogen related receptor (ERR) signaling pathway from Tox21 library (AID 1224848); note: nearly all actives have a fitted effect of over 50% in size
Summary of the method: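 Reading was by luminescence 30 min after ONE-Glo addition. Before that, ERR cells at 2,000 per well had rested 6 h at 37 C/5% CO2 and then received pin-tooled compounds in DMSO for 18 h at 37 C.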

[5] = qHTS assay to identify small molecule agonists of the estrogen related receptor (ERR) signaling pathway from Tox21 library (AID 1224849; calls by dose curve; note: nearly all actives have a fitted effect of over 15% in size); conditions: ERR reporter cell line, ONE-Glo luciferase, 18 h; at 92.4 µM (top of the series) unless noted
Summary of the method: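 ERR reporter cell line (NTP) seeded, rested 6 h at 37 C/5% CO2, then pinned with Tox21 compounds in DMSO. After 18 h at 37 C, ONE-Glo luciferase luminescence was read following 30 min at room temperature.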

[6] = qHTS RealTime-Glo MT Cell Viability Assay in HepG2 cells - 24 hour (AID 1224867); note: nearly all actives have a fitted effect of over 50% in size
Summary of the method: (§1)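 Cell number in HepG2 cultures estimated from NanoLuc luminescence generated by metabolic reduction of a prosubstrate by living cells. The homogeneous, nonlytic format allowed repeated reads at 0, 8, 16, 24, 32 and 40 h of compound exposure.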

[7] = qHTS RealTime-Glo MT Cell Viability Assay in HEK293 cells - 32 hour (AID 1224868); note: top concentration of the series differs between compounds; nearly all actives have a fitted effect of over 50% in size
Summary of the method: (§2)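 Homogeneous bioluminescent viability format in HEK293 cells (600 cells/well). Following 5 h at 37 C/5% CO2, 23 nL compound was pintooled; the signal was measured repeatedly during 40 h incubation.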

[8] = A CellTox Green Cytotoxicity Assay to monitor cytotoxicity in HEK293 cells - 0 hour (AID 1224869); note: nearly all actives have a fitted effect of over 50% in size
Summary of the method: (§3)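 HEK293 cells premixed with CellTox Green dye were seeded at 600 cells/well and left 5 h at 37 C/5% CO2 before pin transfer of 23 nL compound in DMSO. Fluorescence from dye bound to dead-cell DNA was read during 40 h treatment.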

[9] = qHTS RealTime-Glo MT Cell Viability Assay in HepG2 cells - 40 hour (AID 1224870); note: nearly all actives have a fitted effect of over 50% in size
Summary of the method: (§4)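 Real-time viability: cells seeded at 600 per well together with NanoLuc and cell-permeant prosubstrate, compounds added after 5 h incubation. Luminescence tracked at 0, 8, 16, 24, 32 and 40 h of exposure.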

[10] = qHTS RealTime-Glo MT Cell Viability Assay in HEK293 cells - 16 hour (AID 1224872)
Summary of the method: as §2

[11] = qHTS RealTime-Glo MT Cell Viability Assay in HEK293 cells - 40 hour (AID 1224874); conditions: RealTime-Glo luminescence; max response: hits give low values; note: nearly all actives have a fitted effect of over 50% in size
Summary of the method: (§5)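 HEK293 cells mixed with RealTime-Glo reagents (NanoLuc plus cell-permeant prosubstrate) at 600 cells/well, preincubated 5 h at 37 C/5% CO2, then given 23 nL compound in DMSO. Nonlytic luminescence from viable cells was read at 0, 8, 16, 24, 32 and 40 h.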

[12] = qHTS RealTime-Glo MT Cell Viability Assay in HepG2 cells - 32 hour (AID 1224877); note: nearly all actives have a fitted effect of over 55% in size
Summary of the method: as §1

[13] = A CellTox Green Cytotoxicity Assay to monitor cytotoxicity in HepG2 cells - 24 hour (AID 1224878); note: nearly all actives have a fitted effect of over 45% in size; note: potency is the fitted concentration of half-maximal effect
Summary of the method: (§6)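 HepG2 cells were seeded together with the CellTox Green dye at 600 cells/well, left 5 h at 37 C/5% CO2, then given compounds in DMSO. Fluorescence from dye bound to dead-cell DNA was read repeatedly over 40 h of treatment at 37 C.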

[14] = A CellTox Green Cytotoxicity Assay to monitor cytotoxicity in HepG2 cells - 40 hour (AID 1224879); note: nearly all actives have a fitted effect of over 40% in size; note: potency is the fitted concentration of half-maximal effect
Summary of the method: as §6

[15] = qHTS RealTime-Glo MT Cell Viability Assay in HEK293 cells - 0 hour (AID 1224880); note: top concentration of the series differs between compounds; nearly all actives have a fitted effect of over 45% in size
Summary of the method: as §5

[16] = A CellTox Green Cytotoxicity Assay to monitor cytotoxicity in HEK293 cells - 40 hour (AID 1224871); note: nearly all actives have a fitted effect of over 45% in size; note: potency is the fitted concentration of half-maximal effect
Summary of the method: as §3

[17] = qHTS RealTime-Glo MT Cell Viability Assay in HepG2 cells - 8 hour (AID 1224873); note: nearly all actives have a fitted effect of over 55% in size
Summary of the method: as §4

[18] = A CellTox Green Cytotoxicity Assay to monitor cytotoxicity in HEK293 cells - 24 hour (AID 1224875); note: nearly all actives have a fitted effect of over 45% in size
Summary of the method: as §3

[19] = A CellTox Green Cytotoxicity Assay to monitor cytotoxicity in HepG2 cells - 16 hour (AID 1224876); note: nearly all actives have a fitted effect of over 45% in size
Summary of the method: as §6

[20] = A CellTox Green Cytotoxicity Assay to monitor cytotoxicity in HEK293 cells - 32 hour (AID 1224881); note: nearly all actives have a fitted effect of over 40% in size; note: potency is the fitted concentration of half-maximal effect
Summary of the method: as §3
% is set by controls: 0 for no effect and ±100 for the full control effect.

Cc1cc(O)c(Cl)c(C)c1Cl
inactive: Potency [1] | Potency [2] | Potency [4] | activity change, positive = activation [5] 1.15% | Potency [6] | Potency [7] | Potency [8] | Potency [9] | Potency [10] | max response [11] -27.6% | Potency [12] | Potency [15]
active: Potency [3] 101 µM | Potency [13] 54.9 µM | Potency [14] 49 µM

C1CCCC1
inactive: Potency [1] | Potency [2] | Potency [3] | Potency [4] | activity change, positive = activation [5] 9.59% | Potency [6] | Potency [7] | Potency [8] | Potency [9] | Potency [16] | Potency [10] | Potency [17] | max response [11] -2.57% | Potency [18] | Potency [19] | Potency [12] | Potency [13] | Potency [14] | Potency [15] | Potency [20]

CCC(N)(CO)CO
inactive: Potency [1] | Potency [2] | Potency [3] | Potency [4] | activity change, positive = activation [5] 6.45% | Potency [6] | Potency [7] | Potency [8] | Potency [9] | Potency [10] | Potency [17] | max response [11] 11.9% | Potency [18] | Potency [19] | Potency [12] | Potency [13] | Potency [14] | Potency [15] | Potency [20]

CC(C)(C)C1CCC(CC2=C(O)c3ccccc3C(=O)C2=O)CC1 (stereo unspecified)
inactive: Potency [1] | Potency [2] | Potency [3] | activity change, positive = activation [5] -24.7% [at 42.5 µM] | Potency [6] | Potency [7] | Potency [8] | Potency [9] | Potency [17] | max response [11] -30% | Potency [12] | Potency [15]
active: Potency [16] 16.9 µM | Potency [20] 21.3 µM

CNC(=O)c1ccccc1
inactive: Potency [1] | Potency [2] | Potency [3] | Potency [6] | Potency [7] | Potency [8] | Potency [9] | Potency [16] | Potency [10] | Potency [17] | max response [11] -8.54% | Potency [18] | Potency [19] | Potency [12] | Potency [14] | Potency [20]

COc1cccc(N)c1
inactive: Potency [1] | Potency [2] | Potency [3] | Potency [4] | activity change, positive = activation [5] -25.2% | Potency [6] | Potency [7] | Potency [8] | Potency [9] | Potency [16] | Potency [10] | Potency [17] | max response [11] -1.08% | Potency [18] | Potency [19] | Potency [12] | Potency [14]

CCC(CN)=C(c1ccccc1)c1ccccc1
inactive: Potency [1] | Potency [2] | Potency [3] | Potency [6] | Potency [7] | Potency [8] | Potency [9] | Potency [16] | Potency [10] | Potency [17] | max response [11] -19.1% | Potency [18] | Potency [19] | Potency [12] | Potency [13] | Potency [20]

Oc1ccc2c(c1)-c1ccccc1C2
inactive: Potency [1] | Potency [2] | Potency [3] | activity change, positive = activation [5] -22% | Potency [6] | Potency [8] | Potency [9] | Potency [10] | Potency [12]
active: Potency [13] 49 µM | Potency [14] 49 µM

COCCCC/C(=N\OCCN)c1ccc(C(F)(F)F)cc1
active: Potency [14] 26.8 µM
inactive: Potency [1] | Potency [2] | Potency [3] | Potency [4] | activity change, positive = activation [5] -2.43% [at 42.5 µM] | Potency [6] | Potency [8] | Potency [9] | Potency [16] | Potency [17] | Potency [18] | Potency [15] | Potency [20]

CO[Si](CCCNc1ccccc1)(OC)OC
inactive: Potency [1] | Potency [2] | Potency [3] | Potency [6] | Potency [7] | Potency [8] | Potency [9] | Potency [16] | Potency [10] | Potency [17] | max response [11] 16.6% | Potency [18] | Potency [19] | Potency [12] | Potency [13] | Potency [14] | Potency [15] | Potency [20]

CC(NN)c1ccccc1 (stereo unspecified)
inactive: activation (H2AX phosphorylation) [1] -2.63% [at 31.6 µM] | activation [2] -1.03% [at 15.8 µM] | Potency [3] | activity change, negative = cytotoxicity [6] 1.66% [at 15.8 µM] | activity change, negative = cytotoxic [7] 1.03% [at 15.8 µM] | cytotoxicity [8] -1.54% [at 15.8 µM] | activity change, negative = cytotoxic [9] -0.13% [at 15.8 µM] | cytotoxicity increase [16] -15.6% [at 15.8 µM] | activity change, negative = cytotoxicity [10] 0.13% [at 15.8 µM] | viability change, negative = cytotoxic [17] -0.527% [at 15.8 µM] | max response [11] 2.41% | activity change [18] -7.33% [at 15.8 µM, hits give high values] | cytotoxicity increase [19] -2.37% [at 15.8 µM] | activity change, negative = cytotoxic [12] 1.72% [at 15.8 µM] | cytotoxicity [13] -5.39% [at 15.8 µM] | cytotoxicity increase [14] 0.373% [at 15.8 µM] | activity change, negative = cytotoxicity [15] -4.11% [at 15.8 µM] | cytotoxicity increase [20] -15.1% [at 15.8 µM]

O=C1c2ccccc2Cc2ccccc21
inactive: Potency [1] | Potency [2] | Potency [3] | activity change, positive = activation [5] -18.6% | Potency [6] | Potency [8] | Potency [9] | Potency [16] | Potency [10] | Potency [17] | Potency [18] | Potency [12] | Potency [14] | Potency [15] | Potency [20]

COC(=O)c1cc(Cl)ccc1OC
inactive: Potency [1] | Potency [2] | Potency [3] | Potency [6] | Potency [7] | Potency [8] | Potency [9] | Potency [16] | Potency [10] | Potency [17] | max response [11] 6.18% | Potency [18] | Potency [19] | Potency [12] | Potency [13] | Potency [14] | Potency [15] | Potency [20]

Reference: PubChem BioAssay (Tox21)
